D2 antag: HTS Assay for Allosteric Antagonists of the Human D2 Dopamine Receptor: Primary Screen for Antagonists. D(2) dopamine receptor (Homo sapiens), P14416. HEK293 TREx D2 cells, calcium flux, dopamine EC80. inhibition, % at 10 µM. 340,000 compounds, 2% hits; in the data active = inhibition above about 30%; inactive = below that, where a call was filed
Target sequence (P14416 whole entry, looked up): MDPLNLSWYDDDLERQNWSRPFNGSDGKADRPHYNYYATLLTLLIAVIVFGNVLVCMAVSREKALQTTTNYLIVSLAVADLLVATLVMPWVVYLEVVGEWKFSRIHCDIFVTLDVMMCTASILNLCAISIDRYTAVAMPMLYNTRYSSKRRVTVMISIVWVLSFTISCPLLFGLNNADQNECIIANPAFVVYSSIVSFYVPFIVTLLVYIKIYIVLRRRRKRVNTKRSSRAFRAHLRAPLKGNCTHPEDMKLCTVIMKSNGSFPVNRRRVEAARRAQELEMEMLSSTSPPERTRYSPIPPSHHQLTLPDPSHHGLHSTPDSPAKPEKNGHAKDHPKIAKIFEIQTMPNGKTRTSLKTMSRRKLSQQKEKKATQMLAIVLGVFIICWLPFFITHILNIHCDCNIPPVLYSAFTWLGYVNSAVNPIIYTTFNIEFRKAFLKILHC
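Measurement of antagonist activity uses fluorescent calcium dye in inducible HEK293 T-REx D2 cells: 10 s baseline, compound addition with 180 s read, EC80 dopamine addition with a further 180 s read.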
D2 ag-1: HTS Assay for Allosteric Agonists of the Human D2 Dopamine Receptor: Primary Screen for Agonists; D(2) dopamine receptor (Homo sapiens), P14416; HEK293 T-REx D2 cells, calcium flux agonist mode; AID 485358, 2010; 340,000 compounds, 0.53% hits; activation, % at 2 µM;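 active = activation over 3 SD above normal in the single-dose calcium agonist read, cut at about 30% in these data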
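HEK293 Trex D2 cells, tetracycline-induced, o/n 30 C 5% CO2; no-wash Ca dye, RT 30–90 min; 10-cycle baseline, 23 nl cpd added, kinetic Ca read 180 s; agonist hits = positive Ca response.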
D2 PAM-1: Beta-Arrestin HTS for Positive Allosteric Modulators of the Human D2 Dopamine Receptor: Potentiators; 360,000 compounds, 0.23% hits; AID 624464, 2012; D(2) dopamine receptor (Homo sapiens), P14416; DiscoveRx D2 beta-arrestin cells, luminescence, 90 min; 100% = 57 uM dopamine signal; potentiation, % (concentration not given with the values); in the data active = potentiation above about 50%; inconclusive = mostly about 30% to 49%
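PathHunter beta-arrestin assay in DiscoveRx D2 cells. Compounds were added with an EC20 of dopamine (50 nM final) for 90 min at 37 deg C. Luminescence was read 1 h after detection reagent, with 57 uM dopamine as the EC100 control.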
D2 PAM-2: HTS Assay for Positive Allosteric Modulators of the Human D2 Dopamine Receptor: Primary Screen for Potentiators. potentiation, % at 10 µM. AID 485347, 2010. 340,000 compounds, 0.34% hits. D(2) dopamine receptor (Homo sapiens), P14416. HEK293 T-REx D2, calcium flux, EC20 dopamine potentiation;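 active = potentiation over 3 SD above the plate norm, cut at about 30% in these data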
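Potentiation of an EC20 dopamine calcium response measured kinetically over 180 s, after a preceding 180 s compound-only read flagging agonists. Cells: inducible Hek293 Trex D2 line, 4000/well, cultured overnight at 30 C before dye loading.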
D2 ag-2: Beta-Arrestin HTS for Positive Allosteric Modulators of the Human D2 Dopamine Receptor: Agonists; D(2) dopamine receptor (Homo sapiens), P14416; DiscoveRx PathHunter D2 beta-arrestin, luminescence, 90 min; 100% = 57 uM dopamine signal; activation, % (no concentration beside the values); 360,000 compounds, 0.084% hits; AID 624465, 2012; in the data active = activation above about 40%; inconclusive = between about 15% and that limit
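Agonist mode: compounds alone added to overnight-plated D2 PathHunter cells for 90 min at 37 C, with 57 uM final dopamine (EC100) defining full response. Beta-arrestin recruitment detected by chemiluminescent reagent, read after 1 h at ambient temperature.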
D3 arrestin ag: qHTS of D3 Dopamine Receptor Agonist: D3 Dopamine Receptor B-arrestin Agonist Confirmatory Assay. AID 720506, 2013. shares compounds with D2 ag-1. 2,300 compounds, 4% hits. Potency, µM (series often up to 76.9 µM), hits mostly activators. DiscoveRx D3 beta-arrestin cells, luminescence, 90 min; also: nearly all actives have a fitted effect of over 70% in size
D2 ag-3: qHTS of D3 Dopamine Receptor Agonist: D2 Dopamine Receptor B-arrestin Agonist Counterscreen; shares compounds with D2 ag-1; DiscoveRx PathHunter D2 beta-arrestin, luminescence, 90 min; response scale: percent relative to full dopamine signal; Potency, µM (titrated, usually from 76.9 µM), usual class: activators; 2,300 compounds, 5.9% hits; AID 720507, 2013; also: nearly all actives have a fitted effect of over 70% in size
A number is an active result; 0 = inactive; ? = inconclusive; - = not tested or not shown. Compounds with a hit are over-represented: about 2.4% of the library has one in this group of screens. Unless noted, calls follow the shape of the dose curve; as a rule, active = well fitted activation curve with a large enough effect; inconclusive = small, poorly fitted or top-dose-only effect; inactive = flat fitted curve, though single readings scatter.

SMILES	D2 antag	D2 ag-1	D2 PAM-1	D2 PAM-2	D2 ag-2	D3 arrestin ag	D2 ag-3
Cc1ccc(CN2CCN(CCCc3ccccc3)CC2CCO)cc1 (configuration not stated)	49	53	0	0	0	0	0
Cc1cccc(N2CCN(CC(O)COCc3cccs3)CC2)c1C (configuration not stated)	71	56	0	0	0	0.32µM	0
COC(=O)[C@@]1(Cc2ccc(OC)cc2)[C@@H]2C(=CC(=O)[C@H]2CC(=O)C(=O)N(C)C)CN1C(=O)c1ccccc1	0	0	0	0	0	-	-
COc1ccccc1NC(=O)N1CCN(C)CC1	0	0	0	0	0	-	-
CC1CCN(c2cc3c(cc2F)c(=O)c(S(=O)(=O)c2cccc(Cl)c2)cn3Cc2ccccc2)CC1	-	0	-	0	-	-	-
O=C(Nc1ccccc1C(F)(F)F)c1cc2ccccc2o1	47	0	0	0	0	0	0
COc1ccc(C(=O)NNC(=O)Cc2ccc([N+](=O)[O-])cc2)cc1	0	42	0	0	0	0	0
CCn1cc(C(=O)NCc2ccc3c(c2)OCO3)c(=O)c2ccc(C)nc21	0	0	-	0	-	-	-
O=C(NCc1ccccc1Cl)c1ccc(CSc2nc3ccncc3[nH]2)cc1	0	0	0	0	0	-	-
Cc1noc(C)c1C(=O)OC(C)C(=O)Nc1ccc(C(N)=O)cc1 (configuration not stated)	0	0	0	0	0	-	-
COc1ccc2c(c1)-c1nc(NC(=O)c3ccc(OC)c(Br)c3)sc1CC2	-	0	-	0	-	-	-
O=C(Cn1ncc2c3ccccc3n(Cc3cccc(Cl)c3)c2c1=O)NC1CCCCCC1	-	0	-	0	-	-	-
CC(=O)Nc1c(C)nn(-c2ccccc2)c1N1CCC(C(=O)Nc2ccc(F)cc2Cl)CC1	-	0	-	0	-	-	-
Cc1cc(NCc2ccc(F)cc2)nc2cc(Cl)ccc12	0	0	0	0	0	0	0
CC(CCc1ccccc1)NCC#N (configuration not stated)	33.6	56.7	0	0	0	0	0
CCC1CCc2c(sc(NC(=O)C3c4ccccc4Oc4ccccc43)c2C(=O)OC)C1 (configuration not stated)	-	0	-	0	-	-	-
CCOc1ccc(-c2cc(NC(=O)Nc3ccccc3Cl)c(C(=O)OC)s2)cc1	-	-	-	0	-	-	-
O=C(CNC(=O)c1ccc(Br)o1)NCC1CCCCC1	0	0	0	0	0	0	0
CC[n+]1c(-c2ccc(C)cc2)csc1Nc1c(C)n(C)n(-c2ccccc2)c1=O	52	66	0	0	0	0	0
CC(=O)Nc1ccc(N=Cc2c(O)c3ccccc3oc2=O)cc1	-	-	0	-	0	-	-
O=C(CCc1nnc2n(Cc3ccccc3Cl)c(=O)c3ccccc3n12)Nc1ccc(F)cc1	-	0	-	0	-	-	-
Cc1ccc(NC(=O)CSc2nc(=O)n(CCN3CCOCC3)c3c2CCC3)c(C)c1	-	0	-	0	-	-	-
Cn1cnc(S(=O)(=O)N2CCC(C(=O)N3CCN(c4ccc(Cl)cc4)CC3)CC2)c1	-	0	-	0	-	-	-
Cc1cccc(N2CCN(Cc3cn(C)nc3-c3ccccc3F)CC2)n1	30.4	51.4	0	0	?	0	0
COc1cc(NC(=O)NCCN2CCN(c3ccccc3)CC2)cc(OC)c1OC	76	75	0	0	0	0	?
SMILES	D2 antag	D2 ag-1	D2 PAM-1	D2 PAM-2	D2 ag-2	D3 arrestin ag	D2 ag-3
CCOC(=O)N1CCN(C(=O)c2ccc(NS(=O)(=O)c3ccc(F)cc3)cc2)CC1	0	0	?	0	0	-	-
C=CC[n+]1c(-c2ccc(C)cc2)csc1Nc1c(C)n(C)n(-c2ccccc2)c1=O	-	-	0	-	0	0	0
COc1ccc(C2CC(=O)NC(NC(=O)c3ccc(Br)cc3)=N2)c(OC)c1OC (configuration not stated)	-	-	-	0	-	-	-
O=C(Oc1ccc(Cl)c2cccnc12)N1CCCCC1	0	0	0	0	0	-	-
COc1cc(OC)cc(C(=O)Nc2ccc3c(c2)N(C2CCCC2)C(=O)c2ccccc2S3)c1	-	0	-	0	-	-	-
CCc1nc2nc(C)c(NS(=O)(=O)c3ccc(F)c(C)c3)c(=O)n2[nH]1	-	0	-	0	-	-	-
COc1ccc(NC(=O)N2CCCCCC2)c(OC)c1	0	0	0	0	0	-	-
Cc1ccc(CN2CCN(c3ccccc3)CC2)o1	69.9	49.3	0	0	?	0	?
Cc1c(C)n(C)c2ccc(C(=O)NCCCN3CCN(c4ccccc4F)CC3)cc12	98.3	66.7	0	0	0	0	0
CSCC[C@H](NC(=O)C1CCN(S(=O)(=O)c2ccc(C)cc2)CC1)C(=O)NC1CCS(=O)(=O)C1 (some centres not stated)	0	53	0	0	0	0	0
COc1ccc(-c2nc3n(n2)C(c2ccc(OC)cc2)C(C(=O)Nc2cccnc2)=C(C)N3)cc1 (configuration not stated)	-	0	-	0	-	-	-
CCC(=O)N1CCc2cc(S(=O)(=O)CCC(=O)Nc3ccc(CC)cc3)ccc21	0	0	0	0	0	-	-
Cc1ccc(N2CC(NC(=O)c3cc4ccccc4o3)CC2=O)cc1 (configuration not stated)	-	0	-	0	-	-	-
Cc1cc(=O)n(C(C)C(=O)N2CCCc3ccccc32)c2c1c(C)nn2-c1ccccc1 (configuration not stated)	-	0	-	0	-	-	-
Cc1ccccc1-c1ccc(/C=C2/SC(N3CCOCC3)=NC2=O)o1	83	73	?	0	49	0	?
CN(Cc1cccc(F)c1)C(=O)c1cc(S(=O)(=O)N2CCOCC2)ccc1N1CCCC1	0	0	0	0	0	0	0
CS(=O)(=O)c1ccccc1C(=O)N1CCN(Cc2ccccc2)CC1	-	-	0	-	0	0	0
O=C(/C=C/c1cccc(C(F)(F)F)c1)NNC(=O)c1ccncc1	0	0	0	0	0	0	0
O=C1CC(c2ccccc2)Cc2[nH]c(=O)c(-c3nc(-c4ccc(F)cc4)cs3)cc21 (configuration not stated)	-	0	-	0	-	-	-

Bioassay records (PubChem)
